Hit rate of the full screen: of about 39,000 compounds, about 3,300 (8.5%) were called active. Only a selection was taken, and actives are over-represented in it overall.
System: HepG2
Experiment: cytotoxicity call (relative viability < 0.9)
Conditions: 10 µM

Row | SMILES | cytotoxicity call
1 | NCCc1ccc(C(=O)c2ccccc2)cc1 | inactive
2 | Cc1cccc(Cc2cnc[nH]2)c1C | inactive
3 | CC(=O)N[C@H]1CCSC1=O | inactive
4 | COc1ccc(C[C@@H](N)c2ccc(C)cn2)cc1OC | inactive
5 | CN(C)C(=S)SSC(=S)N(C)C | active
6 | C[C@@H]1CN([C@H](C)CO)C(=O)CCCn2cc(nn2)CO[C@@H]1CN(C)C(=O)Oc1ccc2ccccc2c1 | inactive
7 | O=C(c1ccno1)N1C[C@@H]2CCN[C@@H]2C1 | inactive
8 | ClC(Cl)=C(c1ccc(Cl)cc1)c1ccc(Cl)cc1 | inactive
9 | NC(=O)c1ccc(N)nc1 | active
10 | CC1(C)C(O)CC(O)C2(C)C1CC(=O)C1(C)C2CCC2(C)C(c3ccoc3)OC(=O)C3OC321 (stereo not drawn) | inactive
11 | CC(=O)[O][Hg][c]1ccccc1 | active
12 | Cc1ccc(CC2(N)CC2)cc1 | inactive
13 | C[C@@H]1CN([C@H](C)CO)C(=O)CCCn2nncc2CO[C@@H]1CN(C)C(=O)Oc1ccc2ccccc2c1 | inactive
14 | CN(C)[C@@H]1C(=O)C(C(N)=O)=C(O)[C@@]2(O)C(O)=C3C(=O)c4c(O)cccc4[C@](C)(O)[C@H]3C[C@@H]12 | inactive
15 | Cl.Clc1ccc(C(OCCN2CCCCC2)c2ccccc2)cc1 (stereo not drawn) | active
16 | CN1CCc2cc3c(cc2[C@@H]1O)OCO3 | inactive
17 | CNC(=O)Oc1ccc2c(c1)C1(C)CCN(C)C1N2C.O=S(=O)(O)O (stereo not drawn) | active
18 | O=C([O-])c1ccccc1-c1c2cc(Br)c(=O)cc-2oc2[c]([Hg][OH])c([O-])c(Br)cc12.[Na+].[Na+] | inactive
19 | N[C@@]1(C(=O)O)CC[C@H](C(=O)O)C1 | inactive
20 | Nc1ccc(N2CCNCC2)cc1 | inactive
21 | CCC(CO)NC(=O)C1C=C2c3cccc4c3c(cn4C)CC2N(C)C1.O=C(O)C=CC(=O)O (stereo not drawn) | inactive
22 | c1ccc2c(c1)[nH]c1cnccc12 | inactive

Row | SMILES | cytotoxicity call
23 | CC(N)C(O)c1ccccc1.Cl (stereo not drawn) | inactive
24 | COc1cc(OC)c(OC)cc1C=O | active
25 | COc1ccc2c(c1)[nH]c1c(C)nccc12 | active
26 | CCN1CCN(c2nc([N+](=O)[O-])nn2C)CC1 | inactive
27 | CC(=O)OCC1=C2C(=O)[O][Zn][O]C(=O)[C@@H](N)CCCC(=O)N[C@@H]3C(=O)N2[C@@H]3SC1 | inactive
28 | C[C@H](CO)N1C[C@H](C)[C@@H](CN(C)C(=O)Oc2cccc3ccccc23)OCc2cnnn2CCCC1=O | inactive
29 | CN1CCN(c2nc(=O)c3c([nH]2)CCCC3)CC1 | inactive
30 | C[C@H]1CN([C@@H](C)CO)C(=O)CCCn2cc(nn2)CO[C@H]1CN(C)C(=O)Oc1cccc2ccccc12 | inactive
31 | Cc1cnc[nH]1 | inactive
32 | N#C[C@@]12[C@H]3CC=C[C@@H]1N2CC3 (stereo partly drawn) | inactive
33 | C[C@@H](N)Cc1c[nH]c2ccc(OCc3cccs3)cc12 | inactive
34 | O[C@@]12CCCC[C@@H]1CNCC2 | inactive
35 | COC(=O)NC(=S)Nc1ccccc1NC(=S)NC(=O)OC | active
36 | COC(=O)C[C@@H](CN)c1ccc(Cl)cc1 | inactive
37 | NCCc1[nH]nc2c1CCCC2 | inactive
38 | CC(C)C[C@@H]1NC[C@@H]2CCCN2C1=O | inactive
39 | CC=Cc1ccc2c(c1)OCO2 | inactive
40 | CC(C)C[C@H](NC(=O)[C@H](CO)NC(=O)CNC(=O)[C@H](CC(C)C)NC(=O)[C@H](CCC(=O)O)NC(=O)[C@H](Cc1ccc(O)cc1)NC(=O)[C@H](CO)NC(=O)[C@H](CC(N)=O)NC(=O)[C@H](Cc1ccccc1)NC(=O)[C@H](CO)NC(=O)[C@@H](N)CSSC[C@H](N)C(=O)N[C@@H](Cc1ccc(O)cc1)C(=O)NCC(=O)N[C@@H](CCCNC(=N)N)C(=O)N[C@@H](CCCCN)C(=O)N[C@@H](CCCCN)C(=O)N[C@@H](CCCNC(=N)N)C(=O)N[C@@H](CCCNC(=N)N)C(=O)N[C@@H](CCC(N)=O)C(=O)N[C@@H](CCCNC(=N)N)C(=O)N[C@@H](CCCNC(=N)N)C(=O)N[C@@H](CCCNC(=N)N)C(=O)O)C(=O)O | inactive
41 | CCn1cc(C(=O)[O-])c(=O)c2cc3c(cc21)OCO3.[K+] | inactive
42 | O[C@H]1C2CN3CCN(C2)CC1(c1ccccc1)C3 | inactive
43 | COCCCNC(=O)[C@]1(Cc2ccccc2N=[N+]=[N-])N=C(c2ccc(OCCCO)cc2)O[C@@H]1c1ccccc1N=[N+]=[N-] | inactive
